Bioassay records (PubChem BioAssay)
Sampled rows, rich in hits. Any-hit rate of the full collection: about 4.1%.
ALR H2O2 inh – inhibitors of human ALR sulfhydryl oxidase, primary screen, biochemical, H2O2 detection, HRP-luminol luminescence, single point. inhibition, % (test concentration not listed). purified ALR, DTT oxidation. AID 485317, 2010. hit rate 3.8% among 290,000;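 active means mean replicate inhibition above about 79%, with every replicate also reaching it, limit read from the data; inconclusive means only one of the two criteria met; inactive means mean below limit and not every replicate reaching it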
PfM18AAP inh – PfM18AAP inhibitors, malaria aminopeptidase, primary screen, biochemical, QFRET, recombinant enzyme; H-Glu-NHMec fluorogenic cleavage; hit rate 1.2% among 290,000; inhibition, % at 7.35 µM; M18 aspartyl aminopeptidase (Plasmodium falciparum 3D7);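 active means inhibition above the campaign mean inhibition over all tested compounds plus 3 SD, cut at about 28% in these data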;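 further: 0% = plate median of test compound wells and 100% = 2 mM ZnCl2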
IDE inh – human IDE inhibitors in live cells, primary screen, fluorescence polarization, HEK cells, FAbetaB substrate | FAbetaB cleavage | hit rate 0.41% among 320,000 | Insulin-degrading enzyme (Homo sapiens), P14735 | inhibition, % at 5.59 µM | AID 434962, 2010;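 active means percent inhibition above the average of all tested compounds plus 3 SD, set per screening campaign, cut at about 16% in these data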;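 further: IDE supplied by intact live HEK cells; FP after avidin binding of uncleaved biotin substrate so inhibition keeps polarization high; 0% = DMSO wells and 100% = 60 µM reference IDE inhibitor Ii1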
PolyA inhibitor – polyadenylation inhibitors in yeast reporter cells, primary screen, luminescence, S. cerevisiae. S. cerevisiae SKY197-pL101 polyadenylation reporter, beta-gal luminescence; efflux-impaired pdr1/pdr3 knockout yeast; score 100 = 6 SD above DMSO. activity score, % at 12 µM. hit rate 0.02% among 300,000;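 active means lowest replicate activity score at least 50, where 100 means six control SD above control mean; inconclusive means lowest score under 50 but half or more replicates reach 50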;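 further: yeast exposed to compound for 9 h at 30 °C; higher score means more reporter readthrough which indicates perturbed polyadenylation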
IDE cell activ – human IDE activators in live cells, primary screen, fluorescence polarization, HEK cells, FAbeta-B substrate; hit rate 0.073% among 340,000; activation, % at 5.96 µM; Insulin-degrading enzyme (Homo sapiens), P14735; FAbeta-B cleavage; 0% vehicle, 100% cell-free pure enzyme wells;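 active means activation above the mean of all tested compounds plus 3 SD, set per screening campaign, cut at about 17% in these data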
CaV13 ICDI inh – Disruptors of the CACNA1D IQ motif to Ca2+-dependent inactivation inhibitor domain association, primary screening, Förster resonance energy transfer in intact living …; HEK cells, CFP/YFP FRET ICDI-IQ, plate reader, 10 min; percent FRET-ratio fall versus neutral wells; AID 743397; inhibition, % at 12.3 µM; hit rate 0.098% among 340,000;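 active means mean replicate inhibition of at least 30% and at least 1% of replicates passing that level; inconclusive means only one of the two criteria is met; inactive means neither criterion is met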;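 further: 0% = median of the neutral control wells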
Starred values were filed as active, the others as inactive; ? = inconclusive; nt = no result given.

SMILES	ALR H2O2 inh	PfM18AAP inh	IDE inh	PolyA inhibitor	IDE cell activ	CaV13 ICDI inh
Cc1n[nH]c(=S)n1/N=C/c1ccc(-c2ccccc2[N+](=O)[O-])o1	-18.5	7.2	-4.3	8.5	0.2	nt
O=C(N/N=C/c1ccc(-c2cccc([N+](=O)[O-])c2)o1)[C@H]1C[C@@H]1c1ccccc1	-20.7	-1.1	-0.9	-1.9	-0.8	-5.6
CC(=O)c1cc2c(cc1NC(=O)c1ccc(C)cc1)OCCO2	4.0	3.2	-2.3	-3.4	2.5	-5.2
N#C/C(=C\c1ccccc1)C(=O)N1CCC(C(N)=O)CC1	nt	-1.8	-0.3	20.3	1.2	-7.5
O=c1cc(NS(=O)(=O)c2ccccc2)nc(SCc2ccc(Cl)cc2)[nH]1	1.5	-5.7	4.0	nt	5.7	-4.0
Cc1cc(C(=O)NNc2ccc(F)cc2F)no1	97.8*	26.2	3.6	-6.6	4.3	-3.0
O=C(Nc1ccc(-c2nc3ccccc3o2)cc1)c1ccc2c(c1)OCO2	-0.2	3.2	-4.2	-32.3	17.8*	-8.2
CC(Nc1n[nH]c(=O)[nH]c1=O)C(=O)N/N=C/c1ccccc1 (stereo unspecified)	0.3	2.9	-0.7	7.7	4.4	-2.4
CCOC(=O)C1CCN(C(=O)c2cccc(NC3=NC4CS(=O)(=O)CC4S3)c2)CC1 (stereo unspecified)	-13.8	-6.4	2.7	6.2	1.7	-5.0
COc1ccc2nc(NC(=O)CSC3=NCCS3)sc2c1	98.3*	0.4	1.2	-25.1	2.9	nt
Cc1ccc(S(=O)(=O)Cc2ccc(C(=O)N3CCc4ccccc4C3)o2)cc1	71.1	-1.2	1.6	-0.5	-1.1	8.5
Cc1ccc(S(=O)(=O)N2CCOC2CNC(=O)C(=O)NCc2cccnc2)cc1 (stereo unspecified)	-3.2	-1.6	-1.4	-1.1	5.7	-3.2
Cc1ccc(CNC(=O)CCc2nnc(Cc3ccc(-c4ccccc4)cc3)o2)o1	96.8*	-3.3	-2.1	3.5	4.4	2.3
CC(C)c1nc(SCC(=O)Nc2nc3c(s2)CCCC3)c2ccccc2n1	98.3*	-6.3	2.0	15.6	0.4	-4.7
COC(=O)[C@]12C[C@H](CC(=O)N3CCOCC3)C(=O)N(Cc3ccc4c(c3)OCO4)C1=C[C@H](COCc1ccccc1)O[C@@H]2C	nt	nt	nt	nt	nt	-9.2
O=C1COc2ccc(C(=O)/C=C/c3ccccc3)cc2N1	97.1*	8.7	6.4	-7.7	2.7	-9.6
Cc1c(Br)cnn1C(C)C(=O)N1CCN(c2ccc(F)cc2)CC1 (stereo unspecified)	94.0*	nt	3.4	nt	1.0	-2.4
C/C(=N\Nc1ccc([N+](=O)[O-])cc1[N+](=O)[O-])C(C)(C)C(C(=O)O)C(=O)O	83.1*	17.3	4.0	-14.9	3.9	-2.1
COc1cc(/C=N/NC(=O)Cn2cnc3c2c(=O)n(C)c(=O)n3C)ccc1O	99.8*	9.4	0.1	-10.6	-0.3	-2.1
c1ccc(CSC2=NCCS2)cc1	1.9	2.5	-0.1	12.6	-4.0	7.6
CC(=O)c1c(COC(=O)c2ccccc2)nc2ccccc2[n+]1[O-]	-2.1	-5.1	-0.4	0.5	1.1	-3.7
Cc1cccc(-c2nc(CS(=O)CC(=O)NCCc3ccccc3)c(C)o2)c1 (stereo unspecified)	33.7	2.0	1.3	-7.6	-2.4	-2.1
CCN1CCN(c2ccc(NC(=O)c3cc(OC)c(OC)c(OC)c3)cc2)CC1	0.3	-11.8	3.6	10.2	2.7	-6.6
O=C(Nc1cccn(Cc2c(F)cccc2Cl)c1=O)NC1CCCCC1	nt	28.3*	6.8	-9.2	1.6	-3.9
Clc1nssc1=Nc1ccc(Br)cc1	nt	19.7	nt	-1.4	-10.9	-6.7
SMILES	ALR H2O2 inh	PfM18AAP inh	IDE inh	PolyA inhibitor	IDE cell activ	CaV13 ICDI inh
O=C(NC(=S)Nc1ccc2[nH]c(=O)[nH]c2c1)c1ccccc1Cl	nt	7.8	0.6	1.7	-3.3	-3.5
COc1ccc(Cl)cc1-c1n[nH]c(=S)n1C	89.3*	26.6	-4.4	-7.8	-7.5	-3.4
Cc1sc(NC(=O)CSc2nnc(C)c(=O)[nH]2)c(C#N)c1C	98.4*	26.1	1.1	17.6	1.8	-8.8
Oc1ccc(NC(=S)Nc2ccc(O)cc2)cc1	99.3*	11.8	2.7	3.8	-0.1	-1.6
Fc1ccc(NC(=S)Nc2cccnc2)c(F)c1F	nt	-0.2	-1.4	-2.2	-2.0	-7.9
COc1ccc(CC(=O)N[C@@H]2c3ccccc3CC[C@H]2OCc2ccccc2)cc1	nt	nt	nt	nt	0.2	-5.6
C[C@H](CO)N1C[C@H](C)[C@@H](CN(C)C(=O)c2ccccc2)OCc2cn(nn2)CCCC1=O	nt	nt	nt	nt	nt	-3.3
CCN1CCN(c2ccc(N=Cc3ccc(O)cc3O)cc2)CC1	98.8*	-4.1	-0.6	1.1	-0.4	3.8
COc1cccc(N2CCN(Cc3nc(N)nc(Nc4ccccc4)n3)CC2)c1	97.4*	9.0	-4.2	-10.7	6.5	-5.8
COc1ccc(CNC(=O)c2[nH]c(C)c(C(C)=O)c2C)cc1	nt	1.1	0.6	-5.4	1.1	-2.6
COC(=O)c1ccc(CN2C(=O)NC(Cc3c[nH]c4ccccc34)C2=O)cc1 (stereo unspecified)	nt	-3.5	-1.3	2.7	6.8	-3.2
Cc1ccc(CSCC(=O)NCc2ccc(F)cc2)cc1	1.4	-13.7	-4.0	5.8	-1.0	-3.1
CCCCN(C)CCCNC(=O)CS(=O)Cc1nc(-c2ccc(OC)c(OC)c2)oc1C (stereo unspecified)	99.6*	-11.5	10.5	17.4	2.2	-5.3
CCOC(=O)c1cc(-c2ccccc2)sc1N	98.7*	6.3	3.0	-0.8	-0.7	nt
COc1ccc(-n2c(=S)[nH]c3cc(C(=O)NC4CCCCC4)ccc3c2=O)c(OC)c1	91.1*	-2.5	3.4	-1.2	3.1	-2.9
Cc1cccc(NC(=O)C2(C)CC3c4ccccc4C2c2ccccc23)c1 (stereo unspecified)	-30.0	-3.8	2.4	0.4	2.7	-5.2
COc1ccccc1NC(=O)Nc1nnc(CC(=O)Nc2cccc(C)c2)s1	-2.2	-7.7	0.8	13.4	8.3	-5.3
CSCCNC(=O)C1(C)CCN1C(=O)c1sccc1C (stereo unspecified)	nt	nt	nt	nt	nt	-8.7
Cc1cnc(C(=O)OCC(=O)N(Cc2ccccc2)C(C)(C)C)cn1	nt	nt	4.7	nt	0.8	-6.1
CC(=O)Nc1ccc(S(=O)(=O)/N=C2/NC(=O)/C(=C\c3ccco3)S2)cc1	98.6*	10.2	0.4	16.8	-1.7	-7.2
Fc1ccc(C(c2nnnn2C2CCCC2)N2CCc3ccccc32)cc1 (stereo unspecified)	91.5*	7.7	9.1	4.0	7.4	-4.6
Cc1ccc(Nc2c(-c3ccccn3)nc3cc(C)ccn23)cc1	98.5*	8.2	-0.3	14.3	7.3	-1.4
O=C(O)c1ccc(S(=O)(=O)Nc2cccc(CP(=O)(c3ccccc3)c3ccccc3)c2)cc1	-3.4	-8.6	-6.6	0.7	-7.1	-5.1
Cc1ccc(/C(N)=N/OC(=O)c2cccs2)cc1	86.2*	0.5	-4.2	-5.6	4.9	-3.0
C/C(=N/Nc1nc(C)cc(C)n1)c1ccc(Br)cc1	1.4	1.0	5.0	22.4	5.2	-20.5
C#CCN1CC(COCCCC)Oc2cccc(F)c2S1(=O)=O (stereo unspecified)	nt	nt	nt	nt	nt	-3.0
